About 83,000 compounds went through this panel and 20% of them were active in at least one assay; those are over-represented in the sample as a whole.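 96-well plates, one dose, 48 hours. Percent growth reported; active if below 10.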 Values without a mark were called inactive. The source made the active and inactive calls.
Legend:
Test in all cases: NCI-60 one-dose screen, 48 h (100 = growth as untreated, 0 = no growth, -100 = all killed)
Details in all cases: 10 µM unless noted
NCI-H23 lung = tested on: NCI-H23 lung
NCI-H226 lung = tested on: NCI-H226 lung
NCI-H322M lung = tested on: NCI-H322M lung
HOP-62 NSCLC = tested on: HOP-62 NSCLC
NCI-H460 lung = tested on: NCI-H460 lung
HOP-92 NSCLC = tested on: HOP-92 NSCLC
NCI-H522 lung = tested on: NCI-H522 lung
A549/ATCC NSCLC = tested on: A549/ATCC NSCLC
786-0 renal = tested on: 786-0 renal
COLO 205 colon = tested on: COLO 205 colon
DU-145 prostate = tested on: DU-145 prostate
K-562 leukemia = tested on: K-562 leukemia
MALME-3M melanoma = tested on: MALME-3M melanoma
MDA-MB-231 breast = tested on: MDA-MB-231 breast
RXF 393 renal = tested on: RXF 393 renal
SF-268 CNS = tested on: SF-268 CNS
SF-295 CNS = tested on: SF-295 CNS
SF-539 CNS = tested on: SF-539 CNS
UACC-257 melanoma = tested on: UACC-257 melanoma
M14 melanoma = tested on: M14 melanoma

SMILES | growth (NCI-H23 lung) | growth (NCI-H226 lung) | growth (NCI-H322M lung) | growth (HOP-62 NSCLC) | growth (NCI-H460 lung) | growth (HOP-92 NSCLC) | growth (NCI-H522 lung) | growth (A549/ATCC NSCLC) | growth (786-0 renal) | growth (COLO 205 colon) | growth (DU-145 prostate) | growth (K-562 leukemia) | growth (MALME-3M melanoma) | growth (MDA-MB-231 breast) | growth (RXF 393 renal) | growth (SF-268 CNS) | growth (SF-295 CNS) | growth (SF-539 CNS) | growth (UACC-257 melanoma) | growth (M14 melanoma)
Cc1cc(N2CCOCC2)nc(NCc2cc(Nc3ccnc4cc(Cl)ccc34)ccc2F)n1 | -32.9% (active) | 16.1% | -27.6% (active) | -63% (active) | -65.7% (active) | -30.8% (active) | -61% (active) | -49.4% (active) | -93.7% (active) | -70.9% (active) | -57.6% (active) | -4.96% (active) | -73.7% (active) | -78.3% (active) | -92.4% (active) | -52.5% (active) | -84.4% (active) | -80.4% (active) | -68.3% (active) | -83.7% (active)
CCN(CC)CCCCNc1c2ccc(Cl)cc2nc2ccc(OC)cc12 | -42.8% (active) | -53.7% (active) | -30.4% (active) | 2.75% (active) | -23.8% (active) | -30.7% (active) | -37.4% (active) | 9.02% (active) | -16.6% (active) | -52% (active) | -2.29% (active) | -19% (active) | -65.6% (active) | -52.4% (active) | -61% (active) | -23.1% (active) | -58.7% (active) | -83% (active) | -37.1% (active) | -71.3% (active)
O=S(=O)(Nc1ccc(I)cc1F)c1ccc(-c2cnc(C3CC3)o2)cc1 | 71.2% | 80.2% | 86.2% | 52.4% | 38.4% | 62.1% | 31.2% | 50.6% | 69.1% | 68.4% | 78.2% | 13.2% | 50.9% | 61% | 73% | 63.3% | 28.6% | 44.1% | 63.1% | 37.4%
COc1ccc(S(=O)(=O)N2CCCCCC2)cc1NC(=O)c1[nH]c(C)c2c1CCCCC2=O | 30.4% | 45.5% | 35.8% | 26.8% | 42.2% | 31.5% | 27.3% | 29.6% | 34.9% | 26.8% | 58% | 21.4% | 55.6% | 36.3% | 34.7% | 52.8% | 25.5% | 29.9% | 34.5% | 42.8%
CC(=O)O[C@H]1CC[C@]2(C)[C@H]3CC=C4[C@@H]5CC(C)(C)CC[C@]5(C(=O)NCCNCCNCCN)CC[C@@]4(C)[C@]3(C)CC[C@H]2C1(C)C | 86.5% | 91.4% | 95.2% | 87.5% | -56.3% (active) | 61.9% | 54.3% | 43% | -56.3% (active) | -93.1% (active) | 17% | -11.3% (active) | 73.5% | -42.9% (active) | 65.4% | 87.1% | 102% | 86.2% | 93.1% | 23.8%
CC1=NN(c2nc(-c3ccc(Cl)cc3)c(C#N)c(N3CCOCC3)n2)C(=O)C1 | 80.7% | 89.8% | 101% | 87% | 99.1% | 6.28% (active) | 78.9% | 101% | 49.1% | 104% | 102% | 101% | 42% | 91.9% | 43.4% | 91.1% | 103% | 97.9% | 99.9% | 90%
COc1cc(/C=C/c2cc(O)c3cc(C(C)=O)c(=O)oc3c2)cc2c1O[C@]1(C)CC[C@@H](O)C(C)(C)[C@H]1C2 | 52.1% | 76.4% | 67.6% | 50.4% | 23% | 33.2% | 67.7% | 52.2% | -1.22% (active) | 89.8% | 53.4% | 17.2% | 25.4% | 64.4% | -58.5% (active) | 35.8% | -63.3% (active) | -33.3% (active) | 36.5% | -49.4% (active)
